Results filed as inconclusive are left out. Calls come from the whole dose curve; as a rule, active = well fitted curve in either direction with a large enough effect (not every such curve was filed as active); inconclusive = small, poorly fitted or top-dose-only effect, or another doubt; inactive = flat fitted curve, though single readings scatter.
Experiment: Stat Signaling Pathway (AID 446);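 note: ME-180 cervical cancer cells given 40 pM IL-6 alongside compound; SIE-controlled beta-lactamase reporter measured as 460/530 nm FRET emission ratio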
Conditions: ME-180 SIE beta-lactamase reporter, IL-6 stimulated, 5 h; at 17.2 µM (top of the series) unless noted
Outline: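 Reporter line: ME-180 cervical carcinoma, SIE-beta-lactamase. Treatment: compound with 40 pM IL-6, 5 hrs, 37 C, in low-serum OPTI-MEM with 10 mM HEPES pH 7.3. Detection: 460/530 nm fluorescence.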
% is set by controls: 0 for no effect and ±100 for the full control effect.

activity, negative = inhibition, inactive:
CC(=O)c1cc(C#N)c(SCC(=O)C(C)(C)C)nc1C 12.6%
CCOC(=O)c1[nH]c2ccc(OC)cc2c1NC(=O)CCN1CCCC(C)C1 (stereo not drawn) 3.31%
N/C(=N\S(=O)(=O)c1ccc(Cl)s1)c1ccccc1 -9.11%
C=CCNc1nc(-c2ccc(O)c(C(N)=O)c2)cs1 -12.3%
Cc1sc(-n2c(C)ccc2C)c(C#N)c1C 0.959%
CC(NC(=O)NCCCC(=O)O)(C(F)(F)F)C(F)(F)F 1.17%
COc1ccc(/C(O)=C2\C(=O)C(=O)N(Cc3ccco3)C2c2cc(OC)ccc2OC)cc1 (stereo not drawn) -17.9%
COc1ccc(C2C(C#N)=C(C)NC3=C2C(=O)c2ccccc23)cc1 (stereo not drawn) -7.06%
COc1cc(NC(=O)NC(C)(C(F)(F)F)C(F)(F)F)cc(OC)c1OC -4.15%
CCCOc1ccc(C2/C(=C(/O)c3ccccc3)C(=O)C(=O)N2CCCN(C)C)cc1OC (stereo not drawn) 10.3%
Cc1noc(NS(=O)(=O)c2ccc(NC(=O)COc3ccccc3)cc2)c1C -0.515%
O=C(NCc1ccco1)c1cnn2c1NC(c1ccccc1)CC2C(F)(F)F (stereo not drawn) -6.74%
O=C(CN1C(=O)c2ccccc2S1(=O)=O)c1ccccc1 3.52%
CCCOc1ccc(/C(O)=C2/C(=O)C(=O)N(CCN3CCOCC3)C2c2ccccc2)cc1 (stereo not drawn) -4.33%
COC(=O)/C=c1/s/c(=C(\C#N)C(=O)NCc2ccco2)n(-c2ccccc2)c1=O 5.13%
COCCNc1oc(-c2ccc(F)cc2)nc1C#N -2.97%
COC(=O)c1ccc(CSc2nc(N3CCOCC3)c3c(c2C#N)CC(C)(C)OC3)o1 20%
CCOc1cccc(-c2nn3c(-c4ccccn4)nnc3s2)c1 -1.87%
COc1cccc(COc2nc3c(c(=O)n(C)c(=O)n3C)n2C)c1 -3.58%
CC1(C(=O)CSc2nc3ccccc3[nH]2)CCC(=O)O1 (stereo not drawn) -2.98%
Cn1c(=O)[nH]c(=O)c2c1nc(Br)n2CCSc1ncccn1 4.76%
CCOC(=O)c1c(CN2CCN(C)CC2)n(C)c2cc(Br)c(OC)cc12 -13%
Cc1cccc(COc2ccc(/C(O)=C3\C(=O)C(=O)N(CCN(C)C)C3c3ccncc3)cc2)c1 (stereo not drawn) 2.96%
COC(=O)CCc1c(C)[nH]c(=S)[nH]c1=O 1.45%
Oc1ccccc1-c1nc(NCCN2CCOCC2)c2ccccc2n1 -12.5%
COc1ccc(Nc2nc(Nc3ccc(OC)cc3)nc(-n3[nH]c(=O)c(C)c3C)n2)cc1 8.62%
CCc1c(C(=O)O)[nH]c2ccc(Br)cc12 -0.02%
COc1ccccc1N1CCN(C2CCN(C(=O)c3cc(OC)c(OC)c(OC)c3)CC2)CC1 10.4%
